Laboratory results taken from PubChem BioAssay AID1159524 (National Center for Advancing Translational Sciences (NCATS), 2015).
The campaign covered roughly 410,000 compounds. About 5,100 (1.2%) were called active. Not shown: some 8% with an inconclusive outcome. Calls follow the shape of the full dose curve; tested in HEK293T cells. The list comes from a sample in which actives are over-represented; it also holds similar structures and randomly drawn compounds. A call without a number means that no potency is given here.

Test: High Throughput Screening for Foot and Mouth Disease Virus Antivirals; also: read-out not given here; nearly all actives have a fitted effect of over 45% in size
Settings: FMDV antiviral cell-based qHTS; series mostly up to 57.9 µM
Potency is read from the fitted curve at half-maximal effect.

SMILES | Potency
Cc1ccc(NC(=O)N2CCC(C(=O)NCc3ccc(F)cc3)CC2)cc1 | 7.08 µM (active)
COc1ccc(-c2csc3nc(-c4ccccc4F)oc(=O)c23)cc1OC | 20 µM (active)
CC(=O)N1CCC2(CC1)CCN(c1ccncc1)CC2 | inactive
COc1cc(OC)cc(C(=O)Nc2ccc3nc(Nc4cccc(C(F)(F)F)c4)cc(C)c3c2)c1 | inactive
Cc1cc(N2C(=O)c3ccc(C(=O)NCc4ccccc4)cc3C2=O)no1 | inactive
CC(=O)Nc1cc(C(=O)NCc2ccc(F)cc2)ccc1Sc1ccc(F)cc1 | inactive
O=C(c1ccccc1)c1ccc2nc(N3CCCCC3)c3nncn3c2c1 | 10 µM (active)
CCS(=O)(=O)N(C)[C@@H]1c2cc(C#N)ccc2OC(C)(C)[C@H]1O | inactive
CCc1ccccc1NC(=O)N1CCC2(CC1)Oc1ccccc1C(=O)N2Cc1ccccc1F | inactive
Nc1nc2c(nc(Cl)n2C2OC(CO)C(O)C2O)c(=O)[nH]1 (stereo not drawn) | inactive
CCOc1ccc(CNC(=O)c2ccc3nc(CC)c(CC)nc3c2)cc1OC | inactive
COc1cccc(N2CCN(C(=O)CCCCCn3c(=O)[nH]c4ccccc4c3=O)CC2)c1 | inactive
CCn1c(C)c(C)c2cc(C(=O)N3CCN(c4cccc(C)c4C)CC3)ccc21 | inactive
CC1CCCCC1NC(=O)c1cc(=O)[nH]c2ccccc12 (stereo not drawn) | inactive
Cc1ccc2oc(=O)c3cnn(CC(=O)N4CCN(c5cccc(Cl)c5)CC4)c3c2c1 | inactive
O=c1c(CCc2ccccc2)nc2cnc(N3CCNCC3)nc2n1Cc1cccs1 | inactive
Cc1sc2ncnc(SCC(=O)NC3CCS(=O)(=O)C3)c2c1C (stereo not drawn) | inactive
O=C(CCS(=O)(=O)c1ccccc1)N(Cc1cccnc1)c1nc2c(F)cccc2s1 | inactive
Cc1ccc(S(=O)(=O)n2nc(-c3ccc(Cl)cc3)nc2NCc2ccccc2)cc1 | inactive
CCCOc1cccc(C(=O)Nc2cccc(NC(=O)c3ccc(C(C)(C)C)cc3)c2)c1 | inactive
COc1cccc(-n2c(=O)c3c(C)c(C(=O)N(C)C)sc3n(Cc3cccc(C)c3)c2=O)c1 | inactive

SMILES | Potency
O=C(Nc1ccc(S(=O)(=O)N2CCOCC2)cc1)c1ccc2ncsc2c1 | inactive
NS(=O)(=O)c1ccc(CCNC(=O)c2ccc(Cl)c(S(=O)(=O)N3CCCCCC3)c2)cc1 | 14.1 µM (active)
COc1ccccc1CNc1ccnc(-c2c(C)noc2C)n1 | inactive
CC(=O)Nc1ccc(C(=O)Nc2nc(-c3cc(C)n(Cc4ccccc4)c3C)cs2)cc1 | 22.4 µM (active)
CCOC(=O)c1c(NC(=O)c2cc(-c3ccc(Cl)cc3)on2)sc2c1CCCC2 | inactive
Cc1ccn(CCC(=O)N2c3ccccc3CC2C)n1 (stereo not drawn) | inactive
Fc1ccc(-c2csc(-c3ccc(C4SCCS4)cc3)n2)cc1F | inactive
CN1CCCC1CCO[C@@](C)(c1ccccc1)c1ccc(Cl)cc1 (stereo partly drawn) | inactive
Cc1ccc(OC(=O)c2c(C)nn(-c3ccccc3)c2C)cc1 | inactive
CCN(CCCNC(=O)CSc1cc(=O)n(C)c2cc(Cl)ccc12)c1cccc(C)c1 | inactive
COc1ccc(CNC(=O)c2ccc(-c3cccnc3)c3ccoc23)cc1OC | 22.4 µM (active)
CCCCc1nnc(NC(=O)CSc2nc(N)cc(=O)[nH]2)s1 | inactive
O=C(c1cnccn1)N1CCC2(CCCN(Cc3ccccc3)C2)CC1 | inactive
NS(=O)(=O)c1ccc(CCNC(=O)CN2C(=O)c3ccccc3S2(=O)=O)cc1 | inactive
Cn1cnc(C(F)(F)F)c1-c1ccc([N+](=O)[O-])cc1 | inactive
CCOc1ccc(N/C=C/C(=O)c2ccccc2)cc1 | 10 µM (active)
Cc1ccccc1C(=O)NCc1nc(-c2ccc(Cl)cc2)no1 | inactive
CC(=O)c1c(O)c(C)c(O)c(Cc2c(O)c3c(c(C(=O)/C=C/c4ccccc4)c2O)OC(C)(C)C=C3)c1O | inactive
CC(=O)Oc1c2c(c3c(c1CC=C(C)C)O[C@@]14C(=CC5CC1C(C)(C)OC4(C/C=C(\C)C(=O)O)C5=O)C3=O)OC(C)(CCC=C(C)C)C=C2 (stereo partly drawn) | 20 µM (active)
O=C(Nc1ccccc1)N[C@H]1C[C@H](C(=O)O)Nc2cc(Cl)cc(Cl)c21 | inactive
COc1ccc(C)cc1-n1c(-c2ccc(C)cc2)cc2c1CC(C)(C)CC2=O | inactive

SMILES | Potency
C=CCN1CCC2(C)c3cc(O)ccc3CC1[C@@H]2C (stereo partly drawn) | inactive
O=C(CSc1nc(Nc2ccccc2)nc(N2CCOCC2)n1)Nc1cc(Cl)ccc1O | 39.8 µM (active)
COc1cc(/C=C/C2=CC(C)(C)NC(=S)N2)cc(OC)c1OC | inactive
COc1ccc(NC(=O)N2CC3(CCN(C(C)=O)CC3)C2)cc1 | inactive
O=c1c(CCc2ccccc2)nc2cncnc2n1C1CC1 | inactive
O=C1/C(=C\c2ccc([N+](=O)[O-])cc2)CS(=O)(=O)C/C1=C/c1ccc([N+](=O)[O-])cc1 | 2.24 µM (active)
COc1ccc(C(=O)N2CCC[C@@]3(CCN(C(=O)NC(C)C)C3)C2)cc1 | inactive
CN(C)c1ccc(-c2nc(NCCN3CCOCC3)c3ccccc3n2)cc1 | inactive
COc1ccc(-c2ccc(OC(=O)NC3CCS(=O)(=O)C3)cc2)cc1 (stereo not drawn) | inactive
O=C(c1cn(CC2CCCN(Cc3cc4ccccc4s3)C2)nn1)N1CCCC1 (stereo not drawn) | inactive
O=c1c(-c2cccs2)nc2cnc(Oc3ccccc3)nc2n1-c1ccccc1 | inactive
COc1ccc(CC(=O)Nc2nc(-c3ccc(F)c(F)c3)cs2)cc1OC | 17.8 µM (active)
CCOc1cc(/C=C(/C#N)c2ccc(Cl)cc2)cc(Cl)c1OCC(=O)O | 8.91 µM (active)
COc1ccc(Oc2ncc3nc(-c4ccc(F)cc4)c(=O)n(C)c3n2)cc1 | inactive
O=C(O)c1c(CNCc2cccc(F)c2)c2ccccc2n1Cc1ccccc1 | inactive
CCOC(=O)/C(=C\c1ccc([N+](=O)[O-])cc1)C(=O)c1cc(C(C)=O)c(Nc2ccccc2)s1 | 15.8 µM (active)
CC1CC[C@@]23CCC4(C)[C@@]5(C)CCC6C(C)(C)C(O)CC[C@@]6(C)C5C=C[C@@]4(OC2=O)C3C1C (stereo partly drawn) | inactive
CCCCn1c(=O)c2oc3ccccc3c2n(CC(=O)Nc2ccccc2OC)c1=O | inactive
CCC(C)(C)c1ccc(OCC(=O)N(C)C)c(C(C)(C)CC)c1 | 31.6 µM (active)
CC(C)C(NS(=O)(=O)c1ccc(-c2ccc(Br)cc2)cc1)C(=O)O (stereo not drawn) | inactive
CN(c1ccccc1)S(=O)(=O)c1cc(C(=O)OCC(=O)N2CCN(C(=O)c3ccco3)CC2)ccc1Cl | 25.1 µM (active)
